# Laboratory results from the supplement of paper PMC7765376.
# In all, about 1,500 compounds were measured (“Excess HSA synergy score (sum over dose matrix of excess over highest single agent)”: median about 43, lowest 2% from about -900 on). What follows is part of a selection rich in the lowest values, with near analogues and random picks from the rest.
# Tested on: PEO-1
# Experiment: Excess HSA synergy score (sum over dose matrix of excess over highest single agent) (score (summed % response)); higher = less synergy / more antagonism (negative = synergy)
# Details: 72 h, read-out: viability/apoptosis luminescence (CellTiter-Glo or Caspase3-Glo / not stated per table)
# [1] = matrix design: 6x6, 5-fold dilutions (primary screen)
# [2] = matrix design: 10x10, 9-step dilutions (confirmatory)
Structure (SMILES),Excess HSA synergy score [1],Excess HSA synergy score [2]
O=C(Nc1nnc(-c2ccco2)o1)c1cc(-c2ccccc2)nc2ccccc12 + CC[C@H](NC(=O)[C@H](C)NC)C(=O)N1C[C@@H](O)C[C@H]1Cc1c(-c2[nH]c3cc(F)ccc3c2C[C@@H]2C[C@H](O)CN2C(=O)[C@H](CC)NC(=O)[C@H](C)NC)[nH]c2cc(F)ccc12 [Birinapant],57.7,–
Nc1nc(F)nc2c1ncn2[C@@H]1O[C@H](CO)[C@@H](O)[C@H]1O [2-Fluoroadenosine] + CC[C@H](NC(=O)[C@H](C)NC)C(=O)N1C[C@@H](O)C[C@H]1Cc1c(-c2[nH]c3cc(F)ccc3c2C[C@@H]2C[C@H](O)CN2C(=O)[C@H](CC)NC(=O)[C@H](C)NC)[nH]c2cc(F)ccc12 [Birinapant],41.5,–
Cc1cc(O)c2c3c4c(cc(O)c13)C(C)(C)C(=O)c1c(O)cc(O)c(c1-4)C2=O [Resistomycin] + CC[C@H](NC(=O)[C@H](C)NC)C(=O)N1C[C@@H](O)C[C@H]1Cc1c(-c2[nH]c3cc(F)ccc3c2C[C@@H]2C[C@H](O)CN2C(=O)[C@H](CC)NC(=O)[C@H](C)NC)[nH]c2cc(F)ccc12 [Birinapant],-31.1,–
C[C@H]1[C@H](C)CC[C@]2(C(=O)O)CC[C@]3(C)C(=CC[C@@H]4[C@@]5(C)C[C@@H](O)[C@H](O)[C@@](C)(CO)[C@@H]5CC[C@]43C)[C@H]12 [Asiatic acid] + CC[C@H](NC(=O)[C@H](C)NC)C(=O)N1C[C@@H](O)C[C@H]1Cc1c(-c2[nH]c3cc(F)ccc3c2C[C@@H]2C[C@H](O)CN2C(=O)[C@H](CC)NC(=O)[C@H](C)NC)[nH]c2cc(F)ccc12 [Birinapant],84.9,–
Nc1nc(=O)n([C@H]2C[C@H](O)[C@@H](CO)O2)cc1F + CC[C@H](NC(=O)[C@H](C)NC)C(=O)N1C[C@@H](O)C[C@H]1Cc1c(-c2[nH]c3cc(F)ccc3c2C[C@@H]2C[C@H](O)CN2C(=O)[C@H](CC)NC(=O)[C@H](C)NC)[nH]c2cc(F)ccc12 [Birinapant],-352,–
CCC(CC)CC1(C(=O)Nc2ccccc2SC(=O)C(C)C)CCCCC1 [Dalcetrapib] + CC[C@H](NC(=O)[C@H](C)NC)C(=O)N1C[C@@H](O)C[C@H]1Cc1c(-c2[nH]c3cc(F)ccc3c2C[C@@H]2C[C@H](O)CN2C(=O)[C@H](CC)NC(=O)[C@H](C)NC)[nH]c2cc(F)ccc12 [Birinapant],134,–
Cc1cnc(Nc2ccc(OCCN3CCCC3)cc2)nc1Nc1cccc(S(=O)(=O)NC(C)(C)C)c1 + CC[C@H](NC(=O)[C@H](C)NC)C(=O)N1C[C@@H](O)C[C@H]1Cc1c(-c2[nH]c3cc(F)ccc3c2C[C@@H]2C[C@H](O)CN2C(=O)[C@H](CC)NC(=O)[C@H](C)NC)[nH]c2cc(F)ccc12 [Birinapant],70.3,–
C#Cc1cccc(Nc2ncnc3cc(OC)c(OCCCCCCC(=O)NO)cc23)c1 + CC[C@H](NC(=O)[C@H](C)NC)C(=O)N1C[C@@H](O)C[C@H]1Cc1c(-c2[nH]c3cc(F)ccc3c2C[C@@H]2C[C@H](O)CN2C(=O)[C@H](CC)NC(=O)[C@H](C)NC)[nH]c2cc(F)ccc12 [Birinapant],-55.2,–
CO[C@@]12[C@H](COC(N)=O)C3=C(C(=O)C(C)=C(N)C3=O)N1C[C@@H]1N[C@@H]12 [Mitomycin C] + CC[C@H](NC(=O)[C@H](C)NC)C(=O)N1C[C@@H](O)C[C@H]1Cc1c(-c2[nH]c3cc(F)ccc3c2C[C@@H]2C[C@H](O)CN2C(=O)[C@H](CC)NC(=O)[C@H](C)NC)[nH]c2cc(F)ccc12 [Birinapant],-351,-1240
COc1ccnc2[nH]cc(C(=O)C(=O)N3CCN(C(=O)c4ccccc4)C[C@H]3C)c12 + CC[C@H](NC(=O)[C@H](C)NC)C(=O)N1C[C@@H](O)C[C@H]1Cc1c(-c2[nH]c3cc(F)ccc3c2C[C@@H]2C[C@H](O)CN2C(=O)[C@H](CC)NC(=O)[C@H](C)NC)[nH]c2cc(F)ccc12 [Birinapant],263,–
CC(C)(C)c1[nH]cnc1/C=c1\[nH]c(=O)/c(=C/c2ccccc2)[nH]c1=O [Plinabulin] + CC[C@H](NC(=O)[C@H](C)NC)C(=O)N1C[C@@H](O)C[C@H]1Cc1c(-c2[nH]c3cc(F)ccc3c2C[C@@H]2C[C@H](O)CN2C(=O)[C@H](CC)NC(=O)[C@H](C)NC)[nH]c2cc(F)ccc12 [Birinapant],-109,–
Nc1ncn([C@H]2C[C@H](O)[C@@H](CO)O2)c(=O)n1 [Decitabine] + CC[C@H](NC(=O)[C@H](C)NC)C(=O)N1C[C@@H](O)C[C@H]1Cc1c(-c2[nH]c3cc(F)ccc3c2C[C@@H]2C[C@H](O)CN2C(=O)[C@H](CC)NC(=O)[C@H](C)NC)[nH]c2cc(F)ccc12 [Birinapant],-104,–
Nc1nc(Cl)nc2c1ncn2[C@H]1C[C@H](O)[C@@H](CO)O1 [Cladribine] + CC[C@H](NC(=O)[C@H](C)NC)C(=O)N1C[C@@H](O)C[C@H]1Cc1c(-c2[nH]c3cc(F)ccc3c2C[C@@H]2C[C@H](O)CN2C(=O)[C@H](CC)NC(=O)[C@H](C)NC)[nH]c2cc(F)ccc12 [Birinapant],-229,-1080
CCN1CCN(CC(=O)Nc2ccc(-c3cccc4c(=O)cc(N5CCOCC5)oc34)c3sc4ccccc4c23)CC1 + CC[C@H](NC(=O)[C@H](C)NC)C(=O)N1C[C@@H](O)C[C@H]1Cc1c(-c2[nH]c3cc(F)ccc3c2C[C@@H]2C[C@H](O)CN2C(=O)[C@H](CC)NC(=O)[C@H](C)NC)[nH]c2cc(F)ccc12 [Birinapant],32,–
Nc1nc(Cl)nc2c1ncn2[C@@H]1O[C@H](CO)[C@@H](O)[C@@H]1F [Clofarabine] + CC[C@H](NC(=O)[C@H](C)NC)C(=O)N1C[C@@H](O)C[C@H]1Cc1c(-c2[nH]c3cc(F)ccc3c2C[C@@H]2C[C@H](O)CN2C(=O)[C@H](CC)NC(=O)[C@H](C)NC)[nH]c2cc(F)ccc12 [Birinapant],-118,-898
CC(C)OC(=O)C1=CN(C(=O)c2ccc(F)c(F)c2)CC(C)(C)c2c1[nH]c1ccccc21 [Turofexorate isopropyl] + CC[C@H](NC(=O)[C@H](C)NC)C(=O)N1C[C@@H](O)C[C@H]1Cc1c(-c2[nH]c3cc(F)ccc3c2C[C@@H]2C[C@H](O)CN2C(=O)[C@H](CC)NC(=O)[C@H](C)NC)[nH]c2cc(F)ccc12 [Birinapant],99.9,–
Nc1ncnc2c1ncn2[C@@H]1O[C@H](CO)[C@@H](O)[C@H]1O [Adenosine] + CC[C@H](NC(=O)[C@H](C)NC)C(=O)N1C[C@@H](O)C[C@H]1Cc1c(-c2[nH]c3cc(F)ccc3c2C[C@@H]2C[C@H](O)CN2C(=O)[C@H](CC)NC(=O)[C@H](C)NC)[nH]c2cc(F)ccc12 [Birinapant],270,–
CC1=C(CO)C(=O)O[C@@H]([C@@H](C)[C@H]2CC[C@H]3[C@@H]4C[C@H]5O[C@]56[C@@H](O)C=CC(=O)[C@]6(C)[C@H]4CC[C@]23C)C1 [Withaferin A] + CC[C@H](NC(=O)[C@H](C)NC)C(=O)N1C[C@@H](O)C[C@H]1Cc1c(-c2[nH]c3cc(F)ccc3c2C[C@@H]2C[C@H](O)CN2C(=O)[C@H](CC)NC(=O)[C@H](C)NC)[nH]c2cc(F)ccc12 [Birinapant],-42.3,–
Nc1ccc(C(=O)Nc2cccc(-c3nc(N4CCOCC4)c4oc5ncccc5c4n3)c2)cn1 + CC[C@H](NC(=O)[C@H](C)NC)C(=O)N1C[C@@H](O)C[C@H]1Cc1c(-c2[nH]c3cc(F)ccc3c2C[C@@H]2C[C@H](O)CN2C(=O)[C@H](CC)NC(=O)[C@H](C)NC)[nH]c2cc(F)ccc12 [Birinapant],-134,–
CSc1cccc(Nc2ncc3cc(-c4c(Cl)cccc4Cl)c(=O)n(C)c3n2)c1 + CC[C@H](NC(=O)[C@H](C)NC)C(=O)N1C[C@@H](O)C[C@H]1Cc1c(-c2[nH]c3cc(F)ccc3c2C[C@@H]2C[C@H](O)CN2C(=O)[C@H](CC)NC(=O)[C@H](C)NC)[nH]c2cc(F)ccc12 [Birinapant],-134,–
CCN(CC)CCOc1ccc(Nc2ncc3cc(-c4c(Cl)cccc4Cl)c(=O)n(C)c3n2)cc1 + CC[C@H](NC(=O)[C@H](C)NC)C(=O)N1C[C@@H](O)C[C@H]1Cc1c(-c2[nH]c3cc(F)ccc3c2C[C@@H]2C[C@H](O)CN2C(=O)[C@H](CC)NC(=O)[C@H](C)NC)[nH]c2cc(F)ccc12 [Birinapant],-224,-954
Nc1nc2[nH]cc(CCc3ccc(C(=O)N[C@@H](CCC(=O)O)C(=O)O)cc3)c2c(=O)[nH]1 [Pemetrexed disodium] + CC[C@H](NC(=O)[C@H](C)NC)C(=O)N1C[C@@H](O)C[C@H]1Cc1c(-c2[nH]c3cc(F)ccc3c2C[C@@H]2C[C@H](O)CN2C(=O)[C@H](CC)NC(=O)[C@H](C)NC)[nH]c2cc(F)ccc12 [Birinapant],-173,–
CCOc1ccc(Cc2cc([C@@H]3O[C@H](CO)[C@@H](O)[C@H](O)[C@H]3O)ccc2Cl)cc1 [Dapagliflozin] + CC[C@H](NC(=O)[C@H](C)NC)C(=O)N1C[C@@H](O)C[C@H]1Cc1c(-c2[nH]c3cc(F)ccc3c2C[C@@H]2C[C@H](O)CN2C(=O)[C@H](CC)NC(=O)[C@H](C)NC)[nH]c2cc(F)ccc12 [Birinapant],212,–
CCc1cnn2c(NCc3ccc[n+]([O-])c3)cc(N3CCCC[C@H]3CCO)nc12 + CC[C@H](NC(=O)[C@H](C)NC)C(=O)N1C[C@@H](O)C[C@H]1Cc1c(-c2[nH]c3cc(F)ccc3c2C[C@@H]2C[C@H](O)CN2C(=O)[C@H](CC)NC(=O)[C@H](C)NC)[nH]c2cc(F)ccc12 [Birinapant],5.95,-374
